Source: PubChem BioAssay AID696 (Sanford-Burnham Center for Chemical Genomics, 2007)
Hit rate of the full screen: of about 96,000 compounds, about 1,200 (1.2%) were called active. This is one part of a sample in which actives are shown more often than they occur. A number with no mark means an inactive call. Cut-off read from the data, not from the text of the source: active = activation fold above about 2; inactive = the rest.

Target: Alkaline phosphatase, placental type (Homo sapiens) (UniProt P05187)
Sequence (P05187 whole entry, looked up): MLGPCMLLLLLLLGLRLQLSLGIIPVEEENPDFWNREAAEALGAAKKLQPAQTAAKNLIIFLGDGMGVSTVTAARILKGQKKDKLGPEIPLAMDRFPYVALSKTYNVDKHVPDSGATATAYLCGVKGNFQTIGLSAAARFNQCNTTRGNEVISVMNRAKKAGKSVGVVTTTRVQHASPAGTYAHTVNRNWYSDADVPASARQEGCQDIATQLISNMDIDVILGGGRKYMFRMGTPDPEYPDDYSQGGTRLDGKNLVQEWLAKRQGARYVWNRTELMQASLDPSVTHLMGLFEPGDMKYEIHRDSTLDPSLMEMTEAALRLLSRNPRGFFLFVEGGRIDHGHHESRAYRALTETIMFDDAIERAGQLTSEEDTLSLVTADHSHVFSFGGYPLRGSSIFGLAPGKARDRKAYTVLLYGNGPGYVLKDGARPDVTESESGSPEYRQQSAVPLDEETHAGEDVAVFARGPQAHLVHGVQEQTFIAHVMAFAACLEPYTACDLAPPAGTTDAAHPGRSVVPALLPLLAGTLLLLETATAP
Experiment: PLAP enzyme activators, biochemical, luminescence, HTS (AID 696)
Details: purified PLAP enzyme, luminescent substrate read-out; at 20 µM; hits give high values

`COc1cc(Cn2c(N)c(C(=O)NCc3ccco3)c3nc4ccccc4nc32)cc(OC)c1OC` was tested, and the activation fold was 2.1 (active).

Compared with `CCOC(=O)c1c(N)n(CCN2CCOCC2)c2nc3ccccc3nc12`, `CCOC(=O)c1c(N)n(Cc2ccccc2)c2nc3ccccc3nc12` is lower in activation fold: 1.1 for the first, 0.9 for the second.

First: Nc1ccc(C(=O)N/N=C2/CN3CCC2CC3)cc1
Second: CCOc1ccc(C2SCC(=O)Nc3c2c(C)nn3C2CCOC(C)(C)C2)cc1 (stereo not given)
The activation fold of the first is lower: 0.9 for the first, 1.5 for the second.
